Source: PubChem (several laboratories)
Most compounds without a hit are left out; they make up all but 3.8% or so of the library.
p-CIP stab down: p/CIP-EGFP fusion destabilizers, primary screen, fluorescence, F442A cells. 16 h. decrease of EGFP signal, % at 10 µM. Q05BA5. 290,000 compounds, 0.01% hits;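 active = EGFP signal decrease of at least 30% at 10 µM or well 3 SD below plate mean, unless failing retest; inactive = the rest, including hits failing retest or dose response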
Target sequence (Q05BA5 1-1403): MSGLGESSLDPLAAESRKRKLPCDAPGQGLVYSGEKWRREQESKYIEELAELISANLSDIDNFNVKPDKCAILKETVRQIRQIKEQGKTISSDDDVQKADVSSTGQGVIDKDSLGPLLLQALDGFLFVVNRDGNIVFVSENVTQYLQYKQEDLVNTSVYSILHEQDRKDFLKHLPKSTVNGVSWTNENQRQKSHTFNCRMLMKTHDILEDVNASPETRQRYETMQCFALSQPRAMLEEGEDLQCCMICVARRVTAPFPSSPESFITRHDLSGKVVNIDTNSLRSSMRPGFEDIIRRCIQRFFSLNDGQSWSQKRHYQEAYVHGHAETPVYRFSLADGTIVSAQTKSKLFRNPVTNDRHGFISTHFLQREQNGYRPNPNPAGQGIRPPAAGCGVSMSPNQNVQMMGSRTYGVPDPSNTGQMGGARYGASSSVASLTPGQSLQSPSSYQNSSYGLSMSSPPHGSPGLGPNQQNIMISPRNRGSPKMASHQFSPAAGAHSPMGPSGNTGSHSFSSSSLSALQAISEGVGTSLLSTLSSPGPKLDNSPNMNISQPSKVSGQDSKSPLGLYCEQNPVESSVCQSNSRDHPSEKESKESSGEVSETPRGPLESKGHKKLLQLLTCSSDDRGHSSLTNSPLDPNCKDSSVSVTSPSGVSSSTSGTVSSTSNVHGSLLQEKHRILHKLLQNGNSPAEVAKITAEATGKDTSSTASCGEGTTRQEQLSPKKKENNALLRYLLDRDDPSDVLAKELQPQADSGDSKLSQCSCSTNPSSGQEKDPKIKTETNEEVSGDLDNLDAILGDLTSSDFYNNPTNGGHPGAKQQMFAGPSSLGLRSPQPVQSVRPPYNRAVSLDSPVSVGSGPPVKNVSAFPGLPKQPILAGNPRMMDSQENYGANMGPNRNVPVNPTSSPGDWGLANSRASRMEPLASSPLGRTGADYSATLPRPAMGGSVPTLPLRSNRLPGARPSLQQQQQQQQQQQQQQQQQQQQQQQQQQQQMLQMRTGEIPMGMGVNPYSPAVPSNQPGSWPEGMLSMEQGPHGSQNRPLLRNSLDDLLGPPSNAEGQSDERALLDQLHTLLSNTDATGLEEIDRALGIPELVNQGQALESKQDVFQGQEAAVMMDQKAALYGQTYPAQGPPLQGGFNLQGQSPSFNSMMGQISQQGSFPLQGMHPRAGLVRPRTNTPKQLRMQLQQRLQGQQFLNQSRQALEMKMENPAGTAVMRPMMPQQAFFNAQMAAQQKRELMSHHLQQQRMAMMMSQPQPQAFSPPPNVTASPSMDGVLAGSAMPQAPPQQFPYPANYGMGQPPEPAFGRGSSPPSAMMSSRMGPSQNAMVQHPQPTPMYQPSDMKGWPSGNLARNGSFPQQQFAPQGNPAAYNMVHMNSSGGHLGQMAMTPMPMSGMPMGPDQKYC
HSF1 inhib: HSF1 inhibitors in luciferase reporter cells, primary screen, cell-based, NIH3T3, luminescence | activity change, negative = inhibition, % at 7.5 µM (by protocol) | NIH3T3-HGL HSE-luciferase, MG132-induced, luminescence 8 h; active compounds read low | 300,000 compounds, 0.77% hits;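 active = more than half of replicate wells show activity change below -50%, luminescence cut by over half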;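 note: luciferase reports HSF-1 transcriptional activity via heat shock element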
HSP90 refold inh: HSP90 inhibitors, primary screen, cell lysate, luminescence; 290,000 compounds, 0.91% hits; Rabbit reticulocyte lysate, luciferase refolding luminescence, 3 h; inhibition, % at 5.6 µM; AID 1789, 2009; Heat shock protein HSP 90 (rabbit reticulocyte lysate; luciferase refolding);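 active = inhibition above the screen-wide mean plus 3 SD, computed separately per campaign, cut at about 16% in these data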;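 note: inhibitors lower the luminescence because luciferase stays unfolded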
Hsp70 act: Hsp70 transcriptional activators, primary screen, cell-based, HeLa, Hsp70 promoter luciferase, luminescence, 10 µM; HeLa Hsp70 promoter luciferase reporter; scaled: vehicle 0, proteasome-inhibitor control 100%; activation, % at 10 µM; 200,000 compounds, 0.04% hits; AID 1203, 2008;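 active = activation above the mean across all tested compounds plus 3 SD, cutoff set per campaign, cut at about 5.5% in these data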
HSF1 activator: HSF-1 activators, primary screen, NIH3T3-HGL cells, MG132 stress, luminescence, single point. NIH3T3-HGL HSF-1 luciferase reporter, 8 h; 100% = twice DMSO control signal. activation, % at 9 µM. 300,000 compounds, 1.7% hits;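 active = mean replicate activation of at least 50% with a set share of replicates each reaching 50%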
NALP1 inh: NALP1 inflammasome inhibitors in reconstituted yeast, colorimetric, S. cerevisiae, triplicate retest; S. cerevisiae NALP1/ASC/caspase-1 growth, X-gal OD620, 72 h; inhibition, % at 10 µM; 280,000 compounds, 0.61% hits; in the data active = inhibition mostly above about 24%, no sharp cut-off; inactive = mostly below about 32%
Of the large screens only hits and unclear results are named; the others gave an inactive call.

COc1ccc(C(=O)O/N=C(\N)c2ccc(OC)c(OC)c2)cc1	HSF1 activator 66 (no result: Hsp70 act)
O=C(CCl)N1CCN2C(=O)c3ccccc3C12c1ccc(Cl)cc1 (configuration not stated)	HSF1 activator 76
O=C(Nc1ccc2oc(-c3ccccc3)nc2c1)c1ccco1	HSF1 activator 86.0
CCC(CC)N1CCN(S(=O)(=O)c2ccc(OC)cc2)CC1	none (no result: Hsp70 act)
O=c1c2ccccc2sn1-c1cc(S(=O)(=O)N2CCOCC2)ccc1N1CCOCC1	NALP1 inh 29.8
O=C(NCCc1cscn1)C1CCC(=O)N(Cc2ccc(Cl)cc2)C1 (configuration not stated)	none (no result: Hsp70 act)
O=C(c1cc(Cl)nc2ccccc12)N1CCN(S(=O)(=O)c2ccccc2[N+](=O)[O-])CC1	none (no result: Hsp70 act)
COc1ccccc1CN=C1Nc2ccccc2CS1	HSF1 activator 123
CS(=O)(=O)N(CC(=O)NN=C1CCCCCC1)c1ccc(Oc2ccccc2)cc1	none
O=C(N/N=C/c1ccc(Br)o1)c1ccc2c(c1)OCCO2	HSF1 inhib -78.9
Cc1cc(C)nc(S/C=C/C(=O)c2ccccc2F)n1	HSF1 activator 188.8 (no result: Hsp70 act)
CN(Cc1ccccc1)C(=O)c1ccccc1NC(=O)C1=CSCCO1	HSF1 inhib -76.1 (no result: Hsp70 act)
CCOC(=O)C1=NN(C(=O)COc2ccccc2)C(O)(c2ccc(Cl)cc2)C1 (configuration not stated)	HSF1 activator 121.5
O=C(/C=C/c1ccccc1)Nc1cccc(C(=O)O)c1	HSF1 inhib -78.2, HSP90 refold inh 89.5
CCOC(=O)c1cnn(C)c1NC(=O)c1ccc(Cl)cc1Cl	none (no result: Hsp70 act)
CCN(CCNC(=O)CS(=O)(=O)Cc1nc(-c2cccc(OC)c2)oc1C)c1ccccc1	HSF1 activator 78.4 (no result: NALP1 inh)
Cc1ccc(C(=O)c2oc3ccccc3c2NC(=O)c2cc(-c3ccccc3O)n[nH]2)cc1	none
COC(=O)[C@H]1[C@H]2C[C@@H]3c4[nH]c5cc(OC)ccc5c4CCN3C[C@H]2C[C@@H](OC(=O)c2ccc(N)cc2)[C@@H]1OC	HSF1 inhib -55.5 (no result: Hsp70 act, NALP1 inh)
COc1ccc(/C=C(/C(=O)c2cccs2)N2C=CC=CC2=C(C#N)C#N)cc1	HSF1 activator 176.9
O=C(COC(=O)c1ccc(O)cc1O)Nc1ccc(Cl)cn1	none (no result: Hsp70 act)
Cc1ccc(NC(=O)c2cnc(N3CCN(c4ccccn4)CC3)c3ccccc23)c(Br)c1	HSF1 inhib -63
Cc1ccc(C)c(C(=O)NC(C)c2ccc(-n3ccnc3)cc2)c1 (configuration not stated)	none (no result: Hsp70 act)
O=C(O)CN1C(=O)/C(=C\c2cc(Br)ccc2OCc2ccc(F)cc2)SC1=S	HSF1 activator 69.5 (no result: Hsp70 act)
S=C(NCc1ccco1)N1CCN(c2cccc(Cl)c2)CC1	HSF1 activator 54
CN1/C(=C/C(=O)c2nc(S(C)(=O)=O)ncc2Cl)C(C)(C)c2ccccc21	HSF1 inhib -92
CC(C)OCCCNC(=O)C1CCN(S(=O)(=O)N2CCCC2)CC1	none
Cc1c(C(=O)C(=O)NCc2cccs2)c2ccccc2n1C	HSF1 inhib -92
CC1CC[C@@]2(OC1)O[C@H]1CC3[C@@H]4C[C@@H](O)[C@@]5(O)C[C@@H](O)[C@H](O)C[C@]5(C)[C@H]4CC[C@]3(C)[C@H]1[C@@H]2C (some centres not stated)	none (no result: Hsp70 act)
C=CCSc1nnc(-c2ccc(Cl)cc2Cl)o1	HSF1 activator 57.1
CCC(C)[C@H](NC(=O)[C@@H]1Cc2ccccc2CN1)C(=O)Nc1ccc2c(c1)OCO2 (some centres not stated)	HSF1 activator 76.7 (no result: Hsp70 act)
Clc1ccc(SCc2cn3ccccc3n2)cc1	HSF1 activator 78
Cc1ccc(CSc2nc(N)cc(N)n2)cc1	none (no result: Hsp70 act)
